Myeloid diff 2: compounds promoting myeloid differentiation; ER-HoxA9 myeloid progenitors, lysozyme-GFP differentiation, flow cytometry; calls only at 10 µM; 1% of 360,000 active;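 active = normalized GFP-positive differentiation at or above the plate's own cutoff, the solvent-only control mean plus 3 SD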;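 also: cells exposed to compound for four days before flow analysis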
MIN6 prolif: inducers of beta-cell replication in MIN6 cells; 0.29% of 330,000 active; AID 2380; proliferation, % at 10 µM; MIN6 cells proliferation, ATPlite luminescence, 48 h; cells starved in 0.2% serum; 100% = growth in 10% serum;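 active = compounds whose signal lies at least 3.5 SD above the mean of all wells on their plate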
Cardio protect: protects H9c2 cardiomyocytes from peroxide injury | 0.63% of 360,000 active | H2O2 injury protection, ATPLite, 2 h | protection from H2O2 cell death, % at 20 µM;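 active = compounds giving at least 50% protection of heart cells from peroxide-induced death in the single-dose screen, raw or plate-pattern-corrected value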
iPSC survival up: hiPSC single-cell survival enhancement; ATPlite luminescence; 100% = ROCK inhibitor wells, 0% = DMSO; survival enhancement, % at 20 µM; 0.044% of 360,000 active; in the data active = survival enhancement above about 18%;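 also: cells exposed to compounds for 16 hours before the ATP read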
ABCB6 inh MLPCN: inhibitors of human ABC transporter ABCB6. Q9NP58. K562-ABCB6 porphyrin accumulation, flow cytometry, 1 h; hits give low values. fluorescence ratio to DMSO, % at 10 µM. 0.19% of 360,000 active. AID 602162;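 active = fluorescence ratio to DMSO below 75%, the collection mean minus 3 SD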;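 also: signal is porphyrin accumulated inside mitochondria; lower ratio means ABCB6 inhibition with less porphyrin fluorescence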
A number is an active result; . = inactive; ? = inconclusive; / = no result given; + = active, no number. Most compounds without a hit are left out; they make up all but 2.2% or so of the library.

SMILES	Myeloid diff 2	MIN6 prolif	Cardio protect	iPSC survival up	ABCB6 inh MLPCN
CN(Cc1ccccc1Cl)C(=O)c1cc2ccccc2o1	.	.	.	.	.
O=C(C[C@@H]1C/C=C\CC[C@@H](Cc2ccc(F)cc2)C(=O)OC[C@@H]2CCCN2C1=O)NCCO	.	.	.	.	.
COc1ccccc1OCCOCCOc1ccc(C)cc1Br	+	.	.	.	.
O=C(CNC(=O)c1ccc(S(=O)(=O)N2CCCC2)cc1)N/N=C/c1c(Cl)cccc1Cl	.	.	.	.	.
Cn1c(=O)c(C(=O)NNC(=O)c2cccc(Cl)c2)c(O)c2ccccc21	.	.	.	.	.
Cc1[nH]c2ccccc2c1/C=N/NC(=O)c1cccs1	.	.	56	.	.
Cc1ccc(C)c(S(=O)(=O)N2CCN(C(=O)CSc3ccccc3)CC2)c1	.	.	.	.	.
Cc1cc(C)c(C)c(OCCOCCNCc2ccccc2)c1	.	.	.	.	.
COc1cccc(Nc2ncnc3sccc23)c1	+	.	.	.	.
O=S1(=O)CCC(N=Cc2cc(Br)ccc2O)C1 (centres undefined)	.	.	70	.	.
O=C(O)COc1ccc(/C=C/c2ccc3cccc([N+](=O)[O-])c3n2)cc1	.	.	.	.	.
O=c1[nH]nc(-c2cccs2)c2ccccc12	.	.	70	.	.
C=C[C@@H]1c2ccccc2N(S(=O)(=O)c2ccc(C)cc2)[C@H](c2ccc(OC(C)=O)cc2)C1(C#N)C#N	.	.	.	.	.
O=C(NC1CCCC1)C1CCN(S(=O)(=O)N2CCCCC2)CC1	.	.	.	.	.
O=C(CNC(=O)[C@@H]1Cc2ccccc2CN1)NCc1ccco1	+	.	.	.	.
O=c1c(Br)ccc(Br)cc1Br	?	/	.	.	19
Nc1nn2cc(-c3ccccc3)nc2c2ccccc12	.	.	.	.	.
COc1ccc(-n2nc(C(=O)NCC(=O)N3CCN(c4ccccn4)CC3)c3ccccc3c2=O)c(OC)c1	.	.	.	.	.
Cc1ccc(-n2c(-c3ccc(Cl)cc3)n[nH]c2=S)c(C)c1	+	.	.	.	.
O=C(COC(=O)c1ccc[nH]c1=O)NC1CCCCCC1	.	.	.	.	.
COc1ccc(Nc2nnc(SCc3cc(=O)n4ccsc4n3)s2)cc1	.	.	63	.	.
COc1ccccc1CNC(=O)c1cc(-c2ccccc2)nn1CC1CC(c2cccc([N+](=O)[O-])c2)=NO1 (centres undefined)	.	.	.	.	.
COc1ccc(-c2cc(NC(=O)c3cncn3-c3ccccc3)ccc2OC)cc1	+	.	.	.	.
COc1ccccc1NS(=O)(=O)c1ccc2oc(SCC(=O)N3CCNC3=O)nc2c1	.	.	54	.	.
COc1ccccc1NC(CC(=O)c1ccccc1)C(=O)OCC(=O)c1ccc(Br)cc1 (centres undefined)	.	.	.	.	.
SMILES	Myeloid diff 2	MIN6 prolif	Cardio protect	iPSC survival up	ABCB6 inh MLPCN
CC(C)(C)OC(=O)n1cc(/C=N/NC(=O)c2ccco2)c2ccccc21	+	.	.	.	.
CCn1cc(C(=O)N2CCc3ccccc32)c(=O)c2cc(S(=O)(=O)N(C)C3CCCCC3)ccc21	.	.	63	.	.
COc1cccc(C(=O)NN2c3ccccc3CCc3ccccc32)c1	+	/	.	.	.
O=C(NCc1ccc(Cl)cc1)c1cc(=O)[nH]c2ccccc12	.	.	.	.	.
CCOc1ccc(NC(N)=O)cc1	.	.	.	.	.
COc1ccc(C(=O)N2c3ccccc3CC2C)cc1OC (centres undefined)	.	.	.	.	.
CC(C)(C)c1ccc(OC(=O)N2CCOCC2)cc1	+	.	.	.	.
O=C(NC1CCCCC1)C(c1ccc2ncccc2c1)N(Cc1ccco1)C(=O)c1ccc2c(c1)OCCO2 (centres undefined)	.	.	56	.	.
Cc1cc(NC(=O)CN2C(=O)S/C(=C\c3ccccc3)C2=O)no1	.	.	.	.	.
CC1=CC2=NC(=O)CC(C)(C(=O)N(CC(=O)NC3CCCC3)Cc3ccc(Cl)cc3)N2C=C1 (centres undefined)	.	.	.	.	.
CN(C)CCCN(C(=O)/C=C/c1cccs1)c1nc2ccc(F)cc2s1	+	.	.	.	.
Cc1cccc(C)c1NC(=O)COC(=O)c1cccc2c1C(=O)c1ccccc1C2=O	.	.	.	.	.
O=C(CCN1C(=O)NC2(CCCC2)C1=O)Nc1ccc(Sc2ccc(Br)cc2)cc1	.	/	.	.	.

Screening data from PubChem BioAssay.
